PubChem BioAssay AID1159580 (chemical genetic matrix, 2015)
The campaign covered roughly 5,500 compounds. About 2,000 (36%) were called active. Another 18% or so got no clear call; they are omitted. Rule as the data show it: active = normalized growth mostly below about 0.91 (no sharp cut-off); inconclusive = no clear call, values can overlap the other calls; inactive = mostly above about 0.92. Some of the results follow.

Test: chemical genetic growth profiling, strain panel (AID 1159580);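 also: tested at 20 µM; growth read once vehicle control cultures reached saturation at 30 °C; 1 = growth at the plate median or of vehicle wells; lower values mean less growth of the strain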
Conditions: S. cerevisiae deletion strains, growth OD

Measured: normalized growth

c1ccc2nc(N3CCNCC3)ccc2c1
inactive: locus YAL013W, strain DEP1, hits give low values 0.992 | locus YAL021C, strain ccr4, hits give low values 0.997 | locus YAL026C, strain drs2, hits give low values 0.989 | locus YAL030W, strain snc1, hits give low values 0.999 | locus YAL040C, strain CLN3, hits give low values 1.02 | locus YBL061C, strain skt5, hits give low values 1.01 | locus YBR009C, strain hhf1, hits give low values 1.01 | locus YBR023C, strain chs3, hits give low values 1.01 | locus YBR171W, strain sec66, hits give low values 0.985 | locus YBR231C, strain swc5, hits give low values 1.02 | locus YBR279W, strain paf1, hits give low values 1.01 | locus YCL011C, strain gbp2, hits give low values 0.97 | locus YCL016C, strain dcc1, hits give low values 1.01 | locus YCL061C, strain MRC1 (second series), hits give low values 1 | locus YCL061C, strain MRC1, hits give low values 0.981 | locus YCL069W, strain vba3, hits give low values 0.982 | locus YCR088W, strain abp1, hits give low values 0.984 | locus YDL005C, strain med2, hits give low values 1.01 | locus YDL040C, strain nat1, hits give low values 1.01 | locus YDR001C, strain nth1, hits give low values 0.982 | locus YDR069C, strain doa4, hits give low values 0.975 | locus YDR137W, strain rgp1, hits give low values 1.09 | locus YDR159W, strain sac3, hits give low values 0.985 | locus YDR195W, strain ref2 1.01 | locus YDR297W, strain sur2, hits give low values 1 | locus YDR334W, strain swr1, hits give low values 1.01 | locus YDR335W, strain msn5, hits give low values 1 | locus YDR363W, strain ESC2, hits give low values 0.97 | locus YDR392W, strain spt3, hits give low values 0.976 | locus YEL003W, strain gim4, hits give low values 0.971 | locus YEL037C, strain rad23, hits give low values 0.987 | locus YEL061C, strain CIN8 (second series), hits give low values 0.988 | locus YER002W, strain NOP16, hits give low values 1.03 | locus YER015W, strain faa2, hits give low values 0.995 | locus YER016W, strain bim1, hits give low values 1.01 | locus YER111C, strain swi4, hits give low values 0.99 | locus YER155C, strain BEM2 (second series), hits give low values 0.957 | locus YFR010W, strain ubp6, hits give low values 0.985 | locus YGL167C, strain pmr1, hits give low values 1.01 | locus YGL173C, strain kem1, hits give low values 1.01 | locus YGL227W, strain vid30, hits give low values 0.979 | locus YGL240W, strain doc1, hits give low values 0.998 | locus YGL253W, strain hxk2, hits give low values 1.01 | locus YGR078C, strain PAC10, hits give low values 1.01 | locus YHR013C, strain ard1, hits give low values 0.966 | locus YHR027C, strain rpn1, hits give low values 1.01 | locus YHR030C, strain SLT2, hits give low values 0.982 | locus YHR079C, strain IRE1, hits give low values 0.993 | locus YHR142W, strain chs7, hits give low values 0.968 | locus YJL092W, strain hpr5, hits give low values 0.978 | locus YJL095W, strain BCK1 (second series), hits give low values 1.01 | locus YJL095W, strain BCK1, hits give low values 0.999 | locus YJL115W, strain asf1, hits give low values 0.994 | locus YJL129C, strain trk1, hits give low values 0.947 | locus YJL154C, strain vps35, hits give low values 0.977 | locus YJL164C, strain tpk1, hits give low values 1.01 | locus YJL166W, strain qcr8, hits give low values 1.01 | locus YJL187C, strain SWE1, hits give low values 1 | locus YJR066W, strain TOR1, hits give low values 0.962 | locus YKL160W, strain elf1, hits give low values 1 | locus YKR026C, strain gcn3, hits give low values 0.981 | locus YKR091W, strain srl3, hits give low values 1 | locus YLL001W, strain dnm1, hits give low values 1.01 | locus YLL026W, hits give low values 1 | locus YLL041C, strain sdh2, hits give low values 1.01 | locus YLR027C, strain aat2, hits give low values 1 | locus YLR113W, strain HOG1, hits give low values 1.01 | locus YLR221C, strain rsa3, hits give low values 1 | locus YLR258W, strain gsy2, hits give low values 1.01 | locus YLR262C, strain YPT6 (second series), hits give low values 1.03 | locus YLR320W, strain mms22, hits give low values 1.02 | locus YLR342W, strain FKS1, hits give low values 1.02 | locus YLR357W, strain rsc2, hits give low values 1.04 | locus YLR370C, strain arc18, hits give low values 1.01 | locus YLR384C, strain iki3, hits give low values 1.01 | locus YML120C, strain ndi1, hits give low values 1 | locus YMR058W, strain fet3, hits give low values 0.989 | locus YMR125W, strain sto1, hits give low values 0.99 | locus YMR129W, hits give low values 0.99 | locus YMR205C, strain PFK2, hits give low values 1 | locus YMR231W, strain pep5, hits give low values 1.01 | locus YMR307W, strain GAS1, hits give low values 1.01 | locus YNL071W, strain lat1, hits give low values 0.999 | locus YNL128W, strain TEP1, hits give low values 1.01 | locus YNL153C, strain GIM3, hits give low values 0.958 | locus YNL175C, strain NOP13, hits give low values 1.02 | locus YNL183C, strain NPR1, hits give low values 0.95 | locus YNL197C, strain WHI3, hits give low values 0.998 | locus YNL209W, strain ssb2, hits give low values 0.998 | locus YNL224C, strain SQS1, hits give low values 1.01 | locus YNL248C, strain rpa49, hits give low values 0.996 | locus YNL322C, strain KRE1 (second series), hits give low values 1 | locus YNR049C, strain mso1, hits give low values 1 | locus YOR001W, strain rrp6, hits give low values 0.995 | locus YOR070C, strain gyp1, hits give low values 1 | locus YOR080W, strain dia2, hits give low values 1 | locus YOR083W, strain WHI5 (second series), hits give low values 1.02 | locus YOR083W, strain WHI5, hits give low values 1.01 | locus YOR106W, strain vam3, hits give low values 1.01 | locus YOR231W, strain MKK1, hits give low values 0.99 | locus YOR265W, strain rbl2, hits give low values 1 | locus YOR270C, strain vph1, hits give low values 0.987 | locus YOR290C, strain snf2, hits give low values 0.975 | locus YPL051W, strain arl3, hits give low values 1.02 | locus YPL055C, strain LGE1, hits give low values 0.988 | locus YPL078C, strain atp4, hits give low values 0.984 | locus YPL106C, strain sse1, hits give low values 1 | locus YPL240C, strain hsp82, hits give low values 1.01 | locus YPL256C, strain CLN2, hits give low values 0.988
